SMILES strings stand for the structures. Results filed as inconclusive are left out. Values without a mark were called inactive. Active and inactive are the calls of the source. The call rests on the fitted dose curve; in most records, active means well fitted inhibition curve with a large enough effect; inconclusive means small, poorly fitted or top-dose-only effect; inactive means flat fitted curve, though single readings scatter.
Potency means the concentration at half of the fitted maximal effect.

For this assay, the system named is CP203. As to the kind of experiment: qHTS profiling for inhibitors of Plasmodium falciparum proliferation (AID 504749). Further: nearly all actives have a fitted effect of over 60% in size.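 On activity, negative = inhibition: 0% = DMSO vehicle and full inhibition = artemisinin control.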 The following applies: P. falciparum in erythrocytes, SYBR Green DNA, 72 h; series mostly up to 28.7 µM; activity, negative = inhibition: at the top concentration. From the text: NIH National Institute of Allergy and Infectious Diseases [NIAID] NIH Chemical Genomics Center [NCGC] MLPCN Grant: None Assay Provider: Xinzhuan Su, NIAID NCGC Assay Overview: Plasmodium falciparum is a virulent malarial parasite that kills 1-2 million people worldwide each year. Transmitted by mosquitoes, the sporozoite form of the parasite enters the blood stream to infect hepatocytes, where they become merozoites that infect red blood cells (erythrocytes). Within erythrocytes, merozoites begin a […] cycle of growth and division, after which the parasite is released to infect new red blood cells. Gametocytes, which form within erythrocytes as well, circulate in the bloodstream and are ingested by the mosquito, thereby completing the life cycle. To profile malarial isolates for differential chemical responses and to identify inhibitors of malarial growth, an assay that measures P. falciparum growth and replication within erythrocytes was employed. This assay uses a DNA binding fluorescent dye (SYBR Green) to detect parasite DNA following cell lysis. Because mature erythrocytes lack DNA, only Plasmodium-derived DNA is detected.
NCGC Assay Protocol Summary: The SYBR Green viability assay was adapted from a method described previously (Plouffe et al., 2008). For screening 3 ul culture medium was dispensed into 1536 well black clear bottom plates (Aurora Biotechnologies) using a Multidrop Combi (Thermo Fisher Scientific Inc.), 23 nL compounds in DMSO were added by a pin tool (Kalypsys), and 5 ul of erythrocytes infected with P. falciparum (0.3% parasitemia, 2.5% hematocrit final concentration) were added. The plates were incubated at 37 C in a humidified incubator in 5% CO2 for 72 h, and 2 ul lysis buffer (20 mM Tris HCl, 10 mM EDTA, 0.16% saponin, 1.6% triton X, 10X SYBR Green I supplied as 10,000X […] by Invitrogen) was added to each well. The plates were mixed for 25 sec with gentle shaking and incubated overnight at room temperature in the dark. The following morning, fluorescence intensity at 485(14) nm excitation and 535(25) nm emission wavelengths was measured on an EnVision (Perkin Elmer) plate reader. Plate reads were normalized relative to the control inhibitor (0.29 uM artemisinin) and vehicle (DMSO) wells present on each plate and then corrected by an algorithm using vehicle-only control plates at the beginning and end of the compound plate stack.
For the compound `Cc1[nH]c(=O)c(C#N)cc1-c1ccc2nccn2c1`, the “activity, negative = inhibition” value is 0.966%.

As for `CCOC(=O)C1=C[C@@]2(CC)CCCN3CCc4c(n1c1ccccc41)[C@H]32`, the Potency was 15.1 µM (active).

In the case of `NNCCc1ccccc1`, the “activity, negative = inhibition” value was -4.97% [at 12.8 µM]. Take `O=C1CCC(N2C(=O)c3ccccc3C2=O)C(=O)N1` (stereo not given): the “activity, negative = inhibition” value was 4.13%. Still for that read-out and setting: as for `CCCCNc1cc(C(=O)O)cc(S(N)(=O)=O)c1Oc1ccccc1`, the figure is -2.99% [at 12.8 µM]; as for `NC[C@H](O)c1ccc(O)c(O)c1`, -5.53%; as for `CC(=O)Oc1ccccc1C(=O)O`, -1.08%.

Regarding `Clc1ccc(Nc2nnc(Cc3ccncc3)c3ccccc23)cc1`, the “activity, negative = inhibition” value is -3.3%. On to `C1COC(NC(C2CC2)C2CC2)=N1`, for which the “activity, negative = inhibition” value was 0.862%.

Regarding `Cc1cn[nH]c1`, the “activity, negative = inhibition” value is -8.68%. As to `CC(C[N+](C)(C)C)OC(N)=O` (stereo not given), the “activity, negative = inhibition” value is 5.23%. On to `O=NN(CCCl)C(=O)NCCCl`, for which the “activity, negative = inhibition” value is -18.3%. As for `Oc1ccc(C2CNCCc3c2cc(O)c(O)c3Cl)cc1` (stereo not given), the “activity, negative = inhibition” value is 1.7%. As for `Cc1ccc(N(CC2=NCCN2)c2cccc(O)c2)cc1`, the “activity, negative = inhibition” value was -3.42%. As for `CC(c1cc2ccccc2s1)N(O)C(N)=O` (stereo not given), the “activity, negative = inhibition” value is -2.21%.

In the case of `N[C@@H]1CONC1=O`, the “activity, negative = inhibition” value was 1.53%.

As to `CCc1ccc(CCOc2ccc(CC3SC(=O)NC3=O)cc2)nc1` (stereo not given), the “activity, negative = inhibition” value was -0.396%.

Regarding `CN1CCN(CCCN2c3ccccc3Sc3ccc(C(F)(F)F)cc32)CC1`, the Potency was 15.1 µM (active). For `O=c1n(CCCN2CCN(c3cccc(Cl)c3)CC2)nc2ccccn12`, the “activity, negative = inhibition” value is -7.87% [at 12.8 µM]. Consider `CCCc1nc2c(C)cc(-c3nc4ccccc4n3C)cc2n1Cc1ccc(-c2ccccc2C(=O)O)cc1`, for which the “activity, negative = inhibition” value is -15.5%. The same measure, in the same setting: as for `O=C1CCc2cc(OCCCCc3nnnn3C3CCCCC3)ccc2N1`, the figure is 3.58%; as for `Nc1ccc(S(=O)(=O)Nc2ccnn2-c2ccccc2)cc1`, 1.88% [at 12.8 µM]; as for `NCCCC(N)(C(=O)O)C(F)F` (stereo not given), 5.23%.

Regarding `CC(C)NCC(O)COc1ccc(COCCOC(C)C)cc1` (stereo not given), the “activity, negative = inhibition” value was -1.74%. For `N=c1nc(N2CCCCC2)cc(N)n1O`, the “activity, negative = inhibition” value was 2.97%.

For `Nc1nc2ccc(OC(F)(F)F)cc2s1`, the “activity, negative = inhibition” value was -2.4%. As to `NCCc1ccc(O)c(O)c1`, the “activity, negative = inhibition” value is -8.2%. Take `Cc1[nH]c(=O)c(C#N)cc1-c1ccncc1`: the “activity, negative = inhibition” value is 2.83%. For `Cn1cnc([N+](=O)[O-])c1Sc1ncnc2nc[nH]c12`, the “activity, negative = inhibition” value is -3.77%. For `NC(N)=NC(=O)c1nc(Cl)c(N)nc1N`, the Potency was 19 µM (active).

For the compound `Nc1nc2c(ncn2COCCO)c(=O)[nH]1`, the “activity, negative = inhibition” value was -3.47% [at 12.8 µM]. As for `NS(=O)(=O)c1cc2c(cc1Cl)NC=NS2(=O)=O`, the “activity, negative = inhibition” value is 2.09%. As for `Cc1ccccc1C(OCCN(C)C)c1ccccc1` (stereo not given), the Potency is 13.5 µM (active).

As to `N#Cc1ccc(C(c2ccc(C#N)cc2)n2cncn2)cc1`, the “activity, negative = inhibition” value is -1.93% [at 12.8 µM]. Turning to `CC(C)C[C@H](NC(=O)[C@@H](O)[C@H](N)Cc1ccccc1)C(=O)O`, the Potency was 6.01 µM (active).

For the compound `O=c1[nH]cnc2[nH]ncc12`, the “activity, negative = inhibition” value is 3.38%. As for `CNC[C@H](O)c1cccc(O)c1`, the “activity, negative = inhibition” value is -2.74%. Still for that read-out and setting: to `Clc1cccc(Cl)c1NC1=NCCN1` belongs 6.08%. Regarding `CCOC(=O)C1=C[C@]2(CC)CCCN3CCc4c(n1c1ccccc41)[C@@H]32`, the Potency was 16.9 µM (active). Take `Cc1oncc1C(=O)Nc1ccc(C(F)(F)F)cc1`: the “activity, negative = inhibition” value was -3.42% [at 12.8 µM].
